Wnt bcat act – Wnt/beta-catenin pathway activators, primary screen, cell-based, plate reader, single point; Wnt/beta-catenin reporter cell assay, activator; activation, % at 9.35 µM; 300,000 tested, 1.2% active; in the data active = activation above about 30%, passing the limit was not always enough; inconclusive = no clear call, values can overlap the other calls
AHR act – AHR activators, primary screen, cell-based, luminescence, luciferase reporter, human; Aryl hydrocarbon receptor (Homo sapiens), P35869; 320,000 tested, 2.5% active; activation, % at 5 µM; AHR-responsive luciferase reporter cells; in the data active = activation above about 47%
Target sequence (P35869 whole entry, looked up): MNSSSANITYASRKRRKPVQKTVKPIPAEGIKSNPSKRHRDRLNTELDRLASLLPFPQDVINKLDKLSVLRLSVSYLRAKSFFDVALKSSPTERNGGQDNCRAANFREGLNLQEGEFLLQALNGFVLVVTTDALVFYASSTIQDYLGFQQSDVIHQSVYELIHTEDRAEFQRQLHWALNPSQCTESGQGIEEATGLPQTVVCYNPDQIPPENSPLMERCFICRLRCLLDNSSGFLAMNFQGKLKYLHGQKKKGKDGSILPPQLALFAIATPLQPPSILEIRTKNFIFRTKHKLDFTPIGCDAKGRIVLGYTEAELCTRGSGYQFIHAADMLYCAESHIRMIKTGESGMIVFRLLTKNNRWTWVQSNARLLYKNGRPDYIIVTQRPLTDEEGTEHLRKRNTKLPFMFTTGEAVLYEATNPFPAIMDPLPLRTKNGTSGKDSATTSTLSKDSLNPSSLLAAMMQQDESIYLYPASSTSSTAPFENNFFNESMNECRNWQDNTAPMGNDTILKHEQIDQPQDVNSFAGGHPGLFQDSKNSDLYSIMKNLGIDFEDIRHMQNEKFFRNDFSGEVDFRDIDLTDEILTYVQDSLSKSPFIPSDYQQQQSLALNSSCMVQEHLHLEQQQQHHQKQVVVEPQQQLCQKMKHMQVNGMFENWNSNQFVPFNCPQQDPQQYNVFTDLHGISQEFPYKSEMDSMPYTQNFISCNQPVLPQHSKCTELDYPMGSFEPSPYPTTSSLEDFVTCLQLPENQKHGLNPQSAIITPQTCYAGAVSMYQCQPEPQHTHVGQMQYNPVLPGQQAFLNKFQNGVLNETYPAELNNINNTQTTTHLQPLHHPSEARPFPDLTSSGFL
FXN GAA850 act – FXN promoter activators, primary screen, cell-based, luciferase luminescence, HEK293 lucGAA850 | HEK293 lucGAA850 FXN promoter luciferase reporter, 24 h; percent of 10 µM SAHA response | activation, % at 6 µM | 360,000 tested, 0.56% active | AID 540364, 2011;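 active = activation above the average of all compounds screened plus 3 SD, cutoff fixed separately per campaign, cut at about 7.5% in these data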
MITF act – activators of MITF-driven TRPM1 promoter reporter, primary screen, cell-based, SK-MEL-5, luciferase, single point | activation, % at 12.5 µM | SK-MEL-5 TRPM1-promoter luciferase, 24 h; % of positive control, neutral wells = 0 | 300,000 tested, 0.75% active;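 active = mean activation of at least 80% with every replicate also reaching 80%; inconclusive = mean reaches 80% but some replicate falls short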
esBAF inh – Bmi1 luciferase reporter increase in mESCs, primary screen, esBAF inhibitor project, mouse ES cells, Bmi1 luciferase knock-in, single point. reporter increase, % at 12.5 µM. 24 h; 100% = twice the neutral-well signal. 350,000 tested, 2% active; in the data active = activation above about 40%; inconclusive = no clear call, values can overlap the other calls;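 also: a rise in the Bmi1 reporter signal indicates esBAF inhibition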
Large screens that a line does not name were inactive. Only some compounds are listed: those with a hit (about 4.2% of all), similar ones and a draw of the others.

Cc1c(C(=O)Nc2ccc(Nc3ccccc3)cc2)cccc1[N+](=O)[O-]	none
CC(=O)Nc1ccc(-c2sc(Nc3cccc4ccccc34)n[n+]2-c2ccccc2)cc1	AHR act 81
Cc1ccc(NC(=O)C2CCN(S(=O)(=O)c3ccc(Cl)c(C(F)(F)F)c3)CC2)nc1	none
O=C(Nc1nccs1)c1ccc(Cl)c(S(=O)(=O)N2CCCCC2)c1	esBAF inh 42 (no result: Wnt bcat act)
CSc1ccc(C(=O)N2CCc3ccc(NC(=O)c4ccccn4)cc3C2)cc1	none
C[C@@H]1CN([C@H](C)CO)C(=O)c2cc(NC(=O)CCCN(C)C)ccc2O[C@@H](C)CCCCO[C@@H]1CN(C)C(=O)NC1CCCCC1	none (no result: Wnt bcat act, AHR act, FXN GAA850 act, MITF act)
COc1cccc(CNc2ccc3c(c2)ncn3C)c1OC	none (no result: AHR act)
CCOC(=O)c1c(NC(=O)c2cccs2)sc(C)c1CC	none (no result: Wnt bcat act)
c1ccc(-c2ccc(-c3ccncn3)cc2)cc1	Wnt bcat act 44 (no result: MITF act, esBAF inh)
CC(=O)c1ccc(NC(=O)CSc2nccn2CCc2ccccc2)cc1	esBAF inh 78
CCOc1ccc(C2C=C(c3ccc(F)cc3)Nc3ncnn32)cc1 (configuration not stated)	AHR act 63 (no result: Wnt bcat act)
Cc1ccc(C(=O)Nc2cc3c(cc2Cl)OCCCO3)cc1	esBAF inh 68.7 (no result: Wnt bcat act)
Cc1cc(C(=O)Nc2cccc3c2O[C@H](CN(C)Cc2ccc(-c4ccccc4)cc2)[C@@H](C)CN([C@@H](C)CO)C3=O)n(C)n1	none (no result: Wnt bcat act, AHR act, FXN GAA850 act, MITF act)
COc1ccccc1Cc1c(-c2cccc(Cl)c2)nc2ccc(Br)cn12	esBAF inh 41.8 (no result: AHR act, FXN GAA850 act, MITF act)
COC(=O)c1cc(OC)c(OC)cc1NCC(=O)Nc1ccc(OC)c(OC)c1	AHR act 72 (no result: Wnt bcat act, esBAF inh)
C[C@H]1CCCCO[C@H](CN(C)Cc2ccc(C(=O)O)cc2)[C@@H](C)CN([C@@H](C)CO)C(=O)c2cc(NC(=O)CCC(F)(F)F)ccc2O1	none (no result: Wnt bcat act, AHR act, FXN GAA850 act, MITF act)
c1ccc2c(c1)Cc1cc3ccccc3nc1-2	Wnt bcat act 44
Cc1ccc2nc(SCC(=O)Nc3cccc([N+](=O)[O-])c3)[nH]c2c1	AHR act 89
O=C(CSCc1nc2ccccc2[nH]1)Nc1ccc2ccccc2c1	AHR act 60 (no result: Wnt bcat act)
CO[C@H]1CN(C)C(=O)c2ccc(NC(C)=O)cc2OC[C@H](C)N(C(=O)CC2CC2)C[C@H]1C	none (no result: Wnt bcat act, AHR act, FXN GAA850 act, MITF act)
COc1ccc(C2=Nc3ccccc3NC(=O)C2N(C(=O)c2cnc(C)cn2)c2ccc(N3CCOCC3)cc2)cc1 (configuration not stated)	esBAF inh 48 (no result: AHR act, FXN GAA850 act, MITF act)
COc1cccc(-c2nnc(NC(=O)c3cccs3)s2)c1	AHR act 64 (no result: esBAF inh)
COC(=O)[C@H]1C[C@@]2(O)CN(S(=O)(=O)c3ccc(C)cc3)C[C@@]2(OC(=O)NCC2CCCCC2)C[C@H]1C(=O)OC	esBAF inh 52 (no result: AHR act, MITF act)
CC(C)c1ccc(-c2nn(-c3ccccc3)cc2C2C(C#N)=C(N)OC3=C2C(=O)CC(C)(C)C3)cc1 (configuration not stated)	esBAF inh 52 (no result: MITF act)
COc1ccc(NC(=O)/C=C/c2cccc(Br)c2)cn1	esBAF inh 67
COc1cc(C(=O)Nc2ccc(C)cn2)c([N+](=O)[O-])cc1OC	none (no result: esBAF inh)
O=C1N=C(N2CCOCC2)S/C1=C\c1cccs1	none
Cn1c(=N)n(CC(=O)c2ccc(F)cc2)c2ccccc21	AHR act 65
CCCC1c2ccc(C)n2CCN1C(=O)Nc1ccccc1Cl (configuration not stated)	esBAF inh 63 (no result: Wnt bcat act)
C[C@@H]1CN([C@@H](C)CO)C(=O)c2cc(N(C)C)ccc2O[C@@H](C)CCCCO[C@H]1CN(C)C(=O)C1CCCCC1	none (no result: Wnt bcat act, AHR act, FXN GAA850 act, MITF act)
Cc1ccc(O)c(N)c1	none (no result: Wnt bcat act)
COc1ccc(Nc2nc(N)nc(CSc3nccn3C)n2)cc1	Wnt bcat act 56 (no result: esBAF inh)
CC(C)NC(=O)N(C)C[C@@H]1Oc2ncc(C#CC3CC3)cc2C(=O)N([C@@H](C)CO)C[C@@H]1C	none (no result: Wnt bcat act, AHR act, FXN GAA850 act, MITF act)
Cn1c(=N)n(CC(=O)c2ccc(Br)cc2)c2ccccc21	AHR act 55 (no result: esBAF inh)
C[C@@H]1CN([C@H](C)CO)C(=O)Cc2cc(NS(C)(=O)=O)ccc2O[C@@H]1CN(C)C(=O)Nc1ccc(C(F)(F)F)cc1	none (no result: Wnt bcat act, AHR act, FXN GAA850 act, MITF act)
Cn1cccc1C(=O)OCC(=O)N1CCc2ccccc21	Wnt bcat act 53, MITF act 100
Fc1ccccc1OCCCCN1CCCCC1	MITF act active
COc1ccc(CCNC(=O)C2CCN(S(=O)(=O)c3ccc(C)cc3)CC2)cc1OC	Wnt bcat act 62 (no result: AHR act)
COc1cccc(CNC(=O)C2CCCN(c3cnccn3)C2)c1 (configuration not stated)	none
O=C(Cc1ccccn1)NCC[C@@H]1CC[C@@H](NC(=O)Nc2ccc(F)cc2)[C@H](CO)O1	none (no result: Wnt bcat act, AHR act, FXN GAA850 act, MITF act)
CCCN1[C@@H]2c3ccc(-c4ccncc4)c(=O)n3C[C@@H]2[C@@H](CO)[C@@H]1C(=O)NCCCN1CCOCC1	none (no result: Wnt bcat act, AHR act, FXN GAA850 act, MITF act)
COCCNC(=O)c1ccc2c3n(nc2c1)-c1ccccc1CO3	esBAF inh 53
Cc1ccc(Nc2nc(-c3sc(C)nc3C)cs2)cc1	AHR act 61.5 (no result: MITF act)
CCOc1ccc2nc(NC(=O)CSc3ccccc3)sc2c1	none (no result: Wnt bcat act, esBAF inh)
Cc1ccc(C=Nc2ccccc2C(N)=O)s1	AHR act 55 (no result: esBAF inh)
CN(C)C(=O)C[C@@H]1CC[C@H](NC(=O)C2CC2)[C@@H](CO)O1	none (no result: Wnt bcat act, AHR act, FXN GAA850 act, MITF act)
Cc1noc(C)c1S(=O)(=O)Nc1cccc2c1O[C@H](CN(C)Cc1ccc(Oc3ccccc3)cc1)[C@H](C)CN([C@@H](C)CO)C2=O	none (no result: Wnt bcat act, AHR act, FXN GAA850 act, MITF act)
Cn1nnnc1SCc1ccc(C(=O)Nc2ccc(Br)cc2)cc1	esBAF inh 72 (no result: Wnt bcat act)
C[C@@H](NC(=O)C[C@H]1CC[C@@H]2[C@H](COC[C@@H](O)CN2C)O1)c1ccccc1	none (no result: Wnt bcat act, AHR act, FXN GAA850 act, MITF act)
Clc1ccc(-c2cnn3c(-c4ccncc4)ccnc23)cc1	Wnt bcat act 64, AHR act 72 (no result: esBAF inh)
COc1cccc(CN(C)C[C@@H]2OCc3cn(nn3)CCCC(=O)N([C@H](C)CO)C[C@@H]2C)c1	none (no result: Wnt bcat act, AHR act, FXN GAA850 act, MITF act)
COc1ccc2c(c1)Cc1sc(NC(=O)c3cccs3)nc1-2	esBAF inh 83 (no result: Wnt bcat act)
COc1ccc(NC(=O)Nc2ccc3c(c2)[C@H]2C[C@H](CC(=O)N4CCN(C)CC4)O[C@H](CO)[C@H]2O3)cc1	none (no result: Wnt bcat act, AHR act, FXN GAA850 act, MITF act)
COc1ccc2nc3sc(C(=O)N4CCN(C)CC4)cc3cc2c1	none (no result: Wnt bcat act)
Cc1nn2c(N)c(-c3ccccc3)cnc2c1-c1ccc(Cl)cc1	AHR act 64, MITF act 101, esBAF inh inconclusive
COc1ccc(OC)c(NC(=O)c2cc3sccc3n2C)c1	none (no result: Wnt bcat act)
Cc1ccc(Cl)cc1Nc1nc(-c2sc(NC(=O)c3ccco3)nc2C)cs1	none
CN(CCO)S(=O)(=O)c1ccc2c(c1)C(=NNC(N)=O)c1cc(S(=O)(=O)N(C)CCO)ccc1-2	Wnt bcat act 46
C[C@H]1CN([C@@H](C)CO)C(=O)c2cc(NC(=O)Nc3cccc4ccccc34)ccc2O[C@@H]1CN(C)S(C)(=O)=O	none (no result: Wnt bcat act, AHR act, FXN GAA850 act, MITF act)
